# Laboratory results from PubChem BioAssay (NCI).
# This is part of a sample that, as a whole, favours compounds with a hit. Of some 83,000 tested, about 20% had one in any assay.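 Assay: single dose, 48 h. Readout: percent growth (0 = no net growth; negative = cell death). Active: <10.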 Activity calls are given as the source filed them.
# Tested on: HCT-116 colon
# Assay: NCI-60 one-dose screen, 48 h (100 = growth as untreated, 0 = no growth, -100 = all killed)
# Conditions: 10 µM unless noted
# Method: Growth inhibition of the HCT-116 human tumor cell line is measured as a screen for anti-cancer activity. Cells are grown in 96 well plates and exposed to the test compound for 48 hours. Compounds are tested at a single concentration, which is 10^-5 M for most compounds. The reported endpoint is percent growth (GI% or GIPRCNT), where numbers from 0 - 100% represent growth inhibition, and numbers from -100% - 0 represent cell death. For example, a value of 40 represents 60% growth inhibition. A value of 0 means no net growth occurred over the course of the experiment. A value of -40 indicates 40% of cells at the beginning of the experiment died by the end of the experiment. A value of -100 means all cells are dead at the end of the experiment.
# NCI-60 Human Tumor Cell Lines Screen was performed using the standard one-dose NCI protocol, which is described in more detail at https://dtp.cancer.gov/discovery_development/nci-60/default.htm.
# Compounds with GIPRCNT values below 10 were considered active. Activity score was based on GIPRCNT using the following formula: […]
# Score is 0 for GIPRCNT values of 100 or above, 50 for GIPRCNT values of 0, and 100 for GIPRCNT values of -100.
row,SMILES,growth
1,O=c1[nH]c2ccccc2cc1-c1nc2ccncc2[nH]1,63.2% (inactive)
2,CN1CCN(S(=O)(=O)O[C@@H]2C(=O)N(c3cc4c5ccccc5ccc4c4ccccc34)[C@H]2c2ccc(F)cn2)CC1,85.3% (inactive)
3,O=C(CCCC(=O)Nc1ccc(-n2nnc3cc(Cl)c(Cl)cc32)cc1)Nc1ccc(-n2nnc3cc(Cl)c(Cl)cc32)cc1,45.3% (inactive)
4,COc1cc(C(C)c2ccc3c(ccn3C)c2)cc(OC)c1OC (stereo not given),5.43% (active)
5,Nc1c(C(=O)c2ccccc2)sc2nc(-c3cc4ccccc4o3)cc(-c3ccc(Cl)cc3)c12,101% (inactive)
6,O=CN1N=C(c2ccc(F)cc2)CC1c1cccc(Nc2ccnc3cc(C(F)(F)F)ccc23)c1 (stereo not given),41.8% (inactive)
7,CCOC(=O)C1=C(C)n2nc(CC#N)c(C#N)c2NC1c1ccc(Cl)cc1 (stereo not given),101% (inactive)
8,OCCNc1nc(NCCO)nc(Nc2ccc(C3=NN(c4cc(Cl)cc(Cl)c4)C(c4ccc(Cl)cc4)C3)cc2)n1 (stereo not given),4.84% (active)
9,COc1ccc(-n2nc(C(=O)NCC(=O)O)nc2-c2ccccc2)cc1,101% (inactive)
10,C=C1C(=O)O[C@H]2[C@H]1CC/C(C=Nc1c(N)cc(C(F)(F)F)cc1Br)=C\CC[C@@]1(C)O[C@@H]21,-80.6% (active)
11,Nc1c(C(=O)Nc2ccccn2)sc2nc3c(cc12)C(=O)CCC3,26.3% (inactive)
12,COc1ccccc1-c1ccc2nc(NC(=O)Nc3cc(C(F)(F)F)cc(C(F)(F)F)c3)sc2c1,4.85% (active)
13,COc1ccc2c(c1)C1(C(=O)N2)C(C#N)=C(c2ccccc2)Nc2c1c(-c1ccccc1)nn2-c1ccccc1 (stereo not given),4.04% (active)
14,O=C1CCC23OC(c4ccccc4N12)C(O)C(O)C3O (stereo not given),84.9% (inactive)
15,Cn1c2c(c3ccc(-c4ccn[nH]4)cc3c1=O)C(=O)c1ccccc1-2,21.9% (inactive)
16,O=C(Nc1ccc(N=Cc2ccccc2O)cc1)NC1C=c2ccccc2=CC1 (stereo not given),104% (inactive)
17,COc1cc(N=Nc2cc(S(=O)(=O)O)cc3cc(S(=O)(=O)O)cc(O)c23)c(C)cc1N=Nc1c(S(=O)(=O)O)cc2cc(Nc3ccccc3)ccc2c1O,98.4% (inactive)
18,S=C(Nc1ccccc1)c1ccccn1,92.5% (inactive)
19,O=C1CC23OC4ON=C(Br)C4C2C(O)c2ccccc2N13 (stereo not given),94.5% (inactive)
20,C=C(C)[C@@H]1CCC=C2CC[C@]3(C)[C@H](CC[C@@H]4[C@@]5(C)CCCNC(C)(C)[C@@H]5CC[C@]43C)[C@H]21,-54.8% (active)

row,SMILES,growth
1,CC1CCCN(CCCCCOc2ccc3oc4ccccc4c(=O)c3c2)C1 (stereo not given),52.7% (inactive)
2,COc1cccc(C(=O)OCCn2nc3c4c(cccc42)C(=O)c2ccccc2-3)c1O,29.6% (inactive)
3,Cc1ccc(C(=O)/C(=C/c2ccc([N+](=O)[O-])cc2)S(=O)Cc2ccccc2)cc1 (stereo not given),-59.2% (active)
4,CO[C@@]12C=C[C@@]34CCC(=O)N3c3ccccc3[C@@H](O1)C4C2,102% (inactive)
5,Cc1ccccc1NC(=O)c1sc2nc(C)c(C(C)O)cc2c1N (stereo not given),22% (inactive)
6,C[C@@H]1C(=O)[C@@H]2C[C@@H](O)[C@@H](O)C[C@]2(C)[C@H]2CC[C@@]3(C)C(=C12)CC[C@@H]3[C@@](C)(O)[C@H](O)CCC(C)(C)O,103% (inactive)
7,N#CC1C(c2ccc(Cl)cc2)=Nc2c(c(-c3ccccc3)nn2-c2ccccc2)C12C(=O)Nc1ccc(Cl)cc12 (stereo not given),26.2% (inactive)
8,O=CN1N=C(c2ccc(Cl)cc2)CC1c1cccc(Nc2ccnc3cc(C(F)(F)F)ccc23)c1 (stereo not given),56.3% (inactive)
9,C=C(C)[C@@H]1CC[C@]2(C(=O)OCCOCCOCC[P+](c3ccccc3)(c3ccccc3)c3ccccc3)CC[C@]3(C)[C@H](CC[C@@H]4[C@@]5(C)CC[C@H](C)C(C)(C)[C@@H]5CC[C@]43C)[C@@H]12,-88.4% (active)
10,Nc1ccc(C(=O)Nc2cccc(C(=O)Nc3ccc4c(O)c(N=Nc5ccc(N=Nc6ccc(S(=O)(=O)O)cc6)cc5)c(S(=O)(=O)O)cc4c3)c2)cc1,91.8% (inactive)
11,Cc1ccc(C(=O)O)o1,96.1% (inactive)
12,CC(=O)Oc1c2c(nc3c1c1ccccc1n3Cc1ccccc1)-c1ccccc1C2,73.5% (inactive)
13,O=Cc1[nH]c(Sc2ccccc2)c2ccccc12,60.6% (inactive)
14,CC(=O)OCC1SC(OC(C)=O)C(NC(=O)/C=C/CCl)C(OC(C)=O)C1OC(C)=O (stereo not given),101% (inactive)
15,O=C1NCc2ccc3c(-c4cccc(Cl)c4)c[nH]c3c21,14.2% (inactive)
16,CCCCCOC(=O)c1ccccc1O,98.9% (inactive)
17,N#Cc1c(NC(=O)c2cccs2)[n+]([O-])c2cc(C(F)(F)F)ccc2[n+]1[O-],95.2% (inactive)
18,C=C1C(=O)O[C@H]2[C@H]1CCC(/C=N/c1ncc(Br)cc1N)=C\CC[C@@]1(C)O[C@@H]21,-52.6% (active)
19,O=[N+]([O-])c1cccc(CN(Cc2cccc([N+](=O)[O-])c2O)c2ccccc2)c1O,15.7% (inactive)
20,COC(=O)/C=C1\SC(=Nc2ccc(C(F)(F)F)cc2)N(CCc2c[nH]c3ccccc23)C1=O,-63.4% (active)
